Screening results as filed in PubChem.
CYP2C19 act – activators of human cytochrome P450 2C19. recombinant CYP2C19, luciferin-H EGE luminescence; hits give high values; 0 = fully inhibited enzyme, 1 = untreated enzyme. activation factor at 5 µM. 96,000 tested, under 10 active. AID 1025;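 active means activation factor of at least 2 at 5 µM in the primary screen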;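 further: 0 = wells with 2.5 mM tranylcypromine and 1 = vehicle-only wells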
Target sequence (P33261 whole entry, looked up): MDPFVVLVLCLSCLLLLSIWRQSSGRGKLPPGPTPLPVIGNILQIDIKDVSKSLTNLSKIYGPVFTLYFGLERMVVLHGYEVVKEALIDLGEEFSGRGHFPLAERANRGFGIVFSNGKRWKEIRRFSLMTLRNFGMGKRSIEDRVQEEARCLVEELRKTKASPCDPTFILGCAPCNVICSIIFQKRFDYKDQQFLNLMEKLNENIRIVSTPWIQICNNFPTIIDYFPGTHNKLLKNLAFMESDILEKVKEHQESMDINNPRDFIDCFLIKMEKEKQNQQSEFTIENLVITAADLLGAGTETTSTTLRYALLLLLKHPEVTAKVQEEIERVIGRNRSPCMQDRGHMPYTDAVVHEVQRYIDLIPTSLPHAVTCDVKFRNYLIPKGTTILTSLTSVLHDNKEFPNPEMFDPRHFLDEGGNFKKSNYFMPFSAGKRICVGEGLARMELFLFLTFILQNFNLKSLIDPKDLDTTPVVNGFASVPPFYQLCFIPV
CYP2C9 activ – activators of human CYP2C9; P11712; AID 1024; recombinant CYP2C9, luciferin-H conversion, luminescence; hits give high values; factor 1 = untreated enzyme, 0 = blocked; activation factor at 5 µM; 96,000 tested, 1.4% active;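 active means activation factor of 2 or more for CYP2C9 at a 5 µM dose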;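 further: 0 = sulfaphenazole-blocked wells and 1 = vehicle-only wells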
CYP2C19 inhib – human CYP2C19 inhibition. P33261. 96,000 tested, 21% active. inhibition, % at 5 µM. CYP2C19 Supersomes, luciferin-H EGE luminescence, 30 min;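 active means CYP2C19 inhibition above a set limit at 5 µM in the primary screen, cut at about 50% in these data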;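 further: plate controls were negative control wells for no effect and 2.5 mM tranylcypromine positive control for full effect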
CYP2C9 inhib – blocks human cytochrome P450 2C9; inhibition, % at 5 µM; 96,000 tested, 20% active; P11712; CYP2C9 Supersomes, luciferin-H conversion, luminescence;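 active means blocking of liver enzyme CYP2C9 beyond about 50% at 5 µM, limit read from the data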
PTK2B oligo ant – antagonists of human Pyk2 oligomerization | Q14289 | Q293 cells, Pyk2 FERM NanoBiT luminescence; hits give low values | z-score (the deposit names both 25 µM and 10 µM) | 99,000 tested, 0.83% active;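 active means Z-score of -3 or lower, scaled per plate to the spread of control and sample wells; inactive means z-score above -3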;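 further: negative z-score means lost luminescence so less FERM oligomerization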
The depositor's hits bear a star; x = no result shown. This is a sample that favours compounds with a hit; in the whole collection about 28% have one here.

SMILES	CYP2C19 act	CYP2C9 activ	CYP2C19 inhib	CYP2C9 inhib	PTK2B oligo ant
CCNC(=O)CN(CCc1ccccc1)S(=O)(=O)c1ccc(OC)cc1	0	0.1	96.3*	87.7*	-0.7
CCN1C(=O)c2cccc3c(NC(=O)c4ccc(S(=O)(=O)N(C)C)cc4)ccc1c23	0.9	0.6	12.6	36.5	-1.13
CCc1nc(Nc2ccc(OC)c(OC)c2)c2nnn(Cc3ccccc3Cl)c2n1	x	x	x	x	-2.55
CCOC(=O)Cc1csc(NC(=O)CSc2nnnn2-c2ccc(CC)cc2)n1	0.1	0.2	87.6*	77.1*	1.3
CC(C)Cn1c(SCc2nc3ccccc3c(=O)[nH]2)nc2ccccc2c1=O	0.4	0.2	55.1*	80.4*	-1.79
CCOC(=O)c1cn(CC)c2ccc(Br)cc2c1=O	0.9	2*	5.6	-95.7	0.65
CC(=O)N1CCc2cc(S(=O)(=O)NCCC(=O)Nc3cccc(C)c3)ccc21	0.9	0.7	6.0	33.0	0.92
Cc1cc(-c2ccccc2)nc(Oc2ccc(C(C)(C)C)cc2)c1S(C)(=O)=O	1	0.5	4.0	48.2	-0.16
CCC1CCCCN1C(=O)CN1C(=O)CSC1=O (stereo not drawn)	0.8	0.9	15.9	13.3	0.12
CCOCc1nnc(NC(=O)c2c(OC)cccc2OC)s1	0.9	1	7.6	-0.5	-1.06
N#Cc1nc(-c2cccs2)oc1NCC1CCCO1 (stereo not drawn)	0.5	0.6	54.6*	38.0	0.15
CCOC(=O)c1ccccc1NS(=O)(=O)c1ccc(OCC)cc1	0.3	0.6	70.1*	39.9	-2.54
C/C(=N/NS(C)(=O)=O)c1ccc2ccccc2c1	0.7	0.3	26.6	73.4*	0.24
Cn1c(SCc2cccc(C(F)(F)F)c2)nnc1-c1ccco1	0.3	0.9	71.8*	13.7	-0.51
C=CCNC(=O)c1ccccc1S(=O)c1ccccc1C#N (stereo not drawn)	1.1	1.2	-12.6	-15.3	-0.22
CCn1c(C(=O)N2CCc3ccccc3C2)cc2sccc21	0.4	1.1	62.6*	-13.4	x
O=C(CSCCSCC(=O)c1ccco1)c1ccco1	1	0.7	3.6	28.1	x
CCOC(=O)c1cccc(NC(=O)CSc2nnc(C3CCCCC3)n2CC)c1	0.7	0.5	26.3	45.9	0.68
COc1ccc(Nc2nc(C)cc(C)c2C#N)cc1OC	0.8	0.7	16.3	27.8	x
CCC(C)NC(=O)C1CCCN(S(=O)(=O)c2ccc(-n3cnnn3)cc2)C1 (stereo not drawn)	0.9	0.9	9.0	13.6	0.31
Cc1cc(C)nc(Sc2nc(Cl)nc(N(c3ccccc3)c3ccccc3)n2)n1	0.3	0.5	66.8*	51.6*	0.05
c1ccc(-n2nnnc2-c2cnc(-c3cccnc3)nc2-c2cccs2)cc1	x	x	x	x	-1.91
CC1CCCC(C)N1c1nnc(NC(=O)Cn2c(=O)oc3ccccc32)s1 (stereo not drawn)	1	0.9	-0.5	11.9	x
O=S(=O)(c1cc(Cl)ccc1Br)N1CCCCC1	0	3.2*	96.0*	-219.9	0.06
COC(=O)C1=C(CSc2nc3ccccc3o2)NC(=O)NC1c1cc(C)ccc1C (stereo not drawn)	0.2	0.2	77.0*	78.5*	-2.18
CSc1nnc(-c2cc(C)on2)n1-c1ccccc1	x	x	x	x	0.3
COCC(C)n1c(C)cc(C(=O)COc2ccc(S(=O)(=O)N3CCOCC3)cc2Cl)c1C (stereo not drawn)	0.5	0.4	50.8*	57.5*	0.13
O=C(CSCc1ccc(Cl)cc1)Nc1ccc2c(c1)OCO2	x	x	x	x	0.36
CCCCn1c(CN2CCN(c3ccccc3)CC2)nc2c1c(=O)n(C)c(=O)n2C	0.9	0.9	6.9	8.5	x
O=C(CCc1ccccc1)Nc1ccc(F)cc1F	0.4	1	59.9*	4.8	0.13
